Data taken from the supplement of paper PMC6763611.

Test system: Plasmodium falciparum NF54
Experiment: growth inhibition relative to untreated control; higher = more inhibition
Settings: 72 h
Summary of the method: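 Two media were used: minimal RPMI, and minimal RPMI carrying the chorismate end-products folate, pABA, pHBA, tyrosine, phenylalanine and tryptophan at 2.2 μM, 7.3 μM, 7.3 μM, 111 μM and 90 μM for the first five. In these media, P. falciparum NF54 ring stages (1% hematocrit, 1% parasitemia, 100 μL/well) were exposed in dark 96-well half-area plates to a single 5 μM or 1 μM test-compound dose for 72 h at 37 °C. Growth inhibition was then assessed with SYBR Green against untreated wells, subtracting background from uninfected erythrocytes.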

[1] = 1 µM, MM + chorismate end-products (CM screening medium)
[2] = 5 µM, MM + chorismate end-products (CM screening medium)

SMILES: O=C(NCc1nnc2n1CCCCC2)c1ccc(-c2ccc(F)cc2)o1
- growth inhibition [1]: < 0%
- growth inhibition (1 µM, minimal medium (MM)): < 0%
- growth inhibition [2]: < 0%
- growth inhibition (5 µM, minimal medium (MM)): < 0%

SMILES: O=C(Nc1c(O)cccc1-c1nc2c(C(=O)O)cccc2o1)c1cc(-c2ccccc2)on1
- growth inhibition [1]: > 100%
- growth inhibition (1 µM, minimal medium (MM)): < 0%
- growth inhibition [2]: < 0%
- growth inhibition (5 µM, minimal medium (MM)): < 0%

SMILES: O=C(Cn1ccnc1[N+](=O)[O-])NCc1ccccc1
- growth inhibition [1]: 20.5%
- growth inhibition (1 µM, minimal medium (MM)): < 0%
- growth inhibition [2]: 0.641%
- growth inhibition (5 µM, minimal medium (MM)): < 0%

SMILES: FC(F)(F)c1cccc(-c2nc3c(NCc4ccncc4)nccc3[nH]2)c1
- growth inhibition [1]: 99.9%
- growth inhibition (1 µM, minimal medium (MM)): > 100%
- growth inhibition [2]: 95.4%
- growth inhibition (5 µM, minimal medium (MM)): 96%

SMILES: Cc1cc(C)nc(-n2nc(C)cc2Nc2ccccc2)n1
- growth inhibition [1]: 16.6%
- growth inhibition (1 µM, minimal medium (MM)): 9.77%
- growth inhibition [2]: 69.8%
- growth inhibition (5 µM, minimal medium (MM)): 34.2%

SMILES: O=C(Nc1cccc(-c2ccc(NCCCN3CCCC3)nc2)c1)c1ccccc1
- growth inhibition [1]: 96.3%
- growth inhibition (1 µM, minimal medium (MM)): > 100%
- growth inhibition [2]: 63.2%
- growth inhibition (5 µM, minimal medium (MM)): 81.1%

SMILES: O=C(Nc1cccc(Cl)c1)c1cnc(N2CCN(c3ccncc3)CC2)c(Cl)c1
- growth inhibition [1]: 90.3%
- growth inhibition (1 µM, minimal medium (MM)): > 100%
- growth inhibition [2]: 99.9%
- growth inhibition (5 µM, minimal medium (MM)): 87.9%

SMILES: O=C1Nc2ccc(Br)cc2C12NCCc1c2[nH]c2ccccc12 (stereo not drawn)
- growth inhibition [1]: 97.4%
- growth inhibition (1 µM, minimal medium (MM)): 94.7%
- growth inhibition [2]: 95.9%
- growth inhibition (5 µM, minimal medium (MM)): 87.5%

SMILES: Clc1cccc(CO[C@H]2CCc3ccccc3[C@@H]2n2ccnn2)c1
- growth inhibition [1]: 7.57%
- growth inhibition (1 µM, minimal medium (MM)): < 0%
- growth inhibition [2]: < 0%
- growth inhibition (5 µM, minimal medium (MM)): 15.4%

SMILES: CCN(CC)C(=O)N1CCN(C)CC1
- growth inhibition [1]: 31.7%
- growth inhibition (1 µM, minimal medium (MM)): 2.45%
- growth inhibition [2]: < 0%
- growth inhibition (5 µM, minimal medium (MM)): < 0%

SMILES: Clc1cccc(C(c2ccc(CN3CCNCC3)cc2)n2ccnc2)c1 (stereo not drawn)
- growth inhibition [1]: 93.2%
- growth inhibition (1 µM, minimal medium (MM)): > 100%
- growth inhibition [2]: 93.5%
- growth inhibition (5 µM, minimal medium (MM)): 91.5%

SMILES: COC(=O)c1c(NC(=O)c2c(F)c(F)c(F)c(F)c2F)sc2c1CCCCC2
- growth inhibition [1]: 26.9%
- growth inhibition (1 µM, minimal medium (MM)): 25.7%
- growth inhibition [2]: < 0%
- growth inhibition (5 µM, minimal medium (MM)): < 0%

SMILES: Nc1ncc(-c2cn[nH]c2)cc1-c1nc2cc(Cl)cnc2[nH]1
- growth inhibition [1]: 97%
- growth inhibition (1 µM, minimal medium (MM)): 97%
- growth inhibition [2]: > 100%
- growth inhibition (5 µM, minimal medium (MM)): 94.3%

SMILES: COc1ccccc1OCCCCn1c(C2CC2)nc2ccccc21
- growth inhibition [1]: 37%
- growth inhibition (1 µM, minimal medium (MM)): 21.3%
- growth inhibition [2]: 74.9%
- growth inhibition (5 µM, minimal medium (MM)): 50.7%

SMILES: O=C(c1cc2ccccc2o1)N1CCN(Cc2ccc3c(c2)OCO3)CC1
- growth inhibition [1]: 15.1%
- growth inhibition (1 µM, minimal medium (MM)): 12.4%
- growth inhibition [2]: < 0%
- growth inhibition (5 µM, minimal medium (MM)): < 0%

SMILES: C[C@H](c1ccc2c(c1)CCCC2)N(C)c1ncc2c(N)nc(N)nc2n1
- growth inhibition [1]: 8.99%
- growth inhibition (1 µM, minimal medium (MM)): 2.84%
- growth inhibition [2]: 36%
- growth inhibition (5 µM, minimal medium (MM)): 15.3%

SMILES: O=C(NCCc1c[nH]c2ccccc12)c1cc2ccccc2oc1=O
- growth inhibition [1]: 20.7%
- growth inhibition (1 µM, minimal medium (MM)): 2.31%
- growth inhibition [2]: < 0%
- growth inhibition (5 µM, minimal medium (MM)): < 0%

SMILES: CCc1ccc(C(NCc2nc(N)nc(N(C)C)n2)C(C)C)cc1 (stereo not drawn)
- growth inhibition [1]: 9.14%
- growth inhibition (1 µM, minimal medium (MM)): < 0%
- growth inhibition [2]: 51.5%
- growth inhibition (5 µM, minimal medium (MM)): 9.29%

SMILES: O=C(C1CCN(c2nnc(-n3cccc3)s2)CC1)N1CCC(Cc2ccccc2)CC1
- growth inhibition [1]: 6.31%
- growth inhibition (1 µM, minimal medium (MM)): 8.02%
- growth inhibition [2]: 48.7%
- growth inhibition (5 µM, minimal medium (MM)): 8.81%

SMILES: Brc1cncc(-c2cc(NCCCn3ccnc3)nc(-c3ccccc3)n2)c1
- growth inhibition [1]: > 100%
- growth inhibition (1 µM, minimal medium (MM)): 39.8%
- growth inhibition [2]: 91.2%
- growth inhibition (5 µM, minimal medium (MM)): 90.1%

SMILES: O=C(NCc1ccoc1)N1CCN(Cc2ccc3c(c2)OCO3)CC1
- growth inhibition [1]: < 0%
- growth inhibition (1 µM, minimal medium (MM)): 6.98%
- growth inhibition [2]: < 0%
- growth inhibition (5 µM, minimal medium (MM)): < 0%

SMILES: CCCc1ccc(S(=O)(=O)Nc2ccc(CN3CCN(CC4CC4)CC3)cc2)cc1
- growth inhibition [1]: 7.84%
- growth inhibition (1 µM, minimal medium (MM)): 4.1%
- growth inhibition [2]: 66.4%
- growth inhibition (5 µM, minimal medium (MM)): 86.7%

SMILES: COc1cc(Br)cc2cc(C(=O)Nc3cccc(C(F)(F)F)c3)c(=O)oc12
- growth inhibition [1]: 11.9%
- growth inhibition (1 µM, minimal medium (MM)): 6.95%
- growth inhibition [2]: 21.7%
- growth inhibition (5 µM, minimal medium (MM)): < 0%

SMILES: Cc1nn(C)cc1C(C)Nc1nncc(-c2ccc(C(F)(F)F)cc2)n1 (stereo not drawn)
- growth inhibition [1]: 94.7%
- growth inhibition (1 µM, minimal medium (MM)): 97.4%
- growth inhibition [2]: 99.9%
- growth inhibition (5 µM, minimal medium (MM)): 91.7%

SMILES: Cc1nc(-c2ccccn2)nc(N2CCC(Cc3ccccc3)C2)c1Cl (stereo not drawn)
- growth inhibition [1]: 52.8%
- growth inhibition (1 µM, minimal medium (MM)): 3.18%
- growth inhibition [2]: 80.2%
- growth inhibition (5 µM, minimal medium (MM)): 84.9%

SMILES: O=C(NCCN1CCCC1)c1cc(NCCN2CCOCC2)nc2ccc(Cl)cc12
- growth inhibition [1]: 97.7%
- growth inhibition (1 µM, minimal medium (MM)): 97.2%
- growth inhibition [2]: 92.2%
- growth inhibition (5 µM, minimal medium (MM)): 96.8%

SMILES: O=C(NC1CC1)c1ccc(CSCc2ccccc2Cl)o1
- growth inhibition [1]: 59.9%
- growth inhibition (1 µM, minimal medium (MM)): > 100%
- growth inhibition [2]: > 100%
- growth inhibition (5 µM, minimal medium (MM)): 90.8%

SMILES: Cc1nc2ccccn2c1C(=O)NCc1ccc(Cl)cc1
- growth inhibition [1]: 1.31%
- growth inhibition (1 µM, minimal medium (MM)): < 0%
- growth inhibition [2]: 31%
- growth inhibition (5 µM, minimal medium (MM)): 10.3%

SMILES: Cc1cc(OCC(=O)Nc2ccc(C(C)C)cc2)n(C)c(=O)c1C#N
- growth inhibition [1]: 18.1%
- growth inhibition (1 µM, minimal medium (MM)): 33%
- growth inhibition [2]: 18.4%
- growth inhibition (5 µM, minimal medium (MM)): 21%

SMILES: O=C(Nc1ccc(N2CCNCC2)cc1)c1ccn2ncc(-c3cccc(Cl)c3)c2n1
- growth inhibition [1]: > 100%
- growth inhibition (1 µM, minimal medium (MM)): > 100%
- growth inhibition [2]: > 100%
- growth inhibition (5 µM, minimal medium (MM)): 99.8%

SMILES: CCOC(=O)c1noc(N)c1-c1ccccc1
- growth inhibition [1]: 59.8%
- growth inhibition (1 µM, minimal medium (MM)): 12.2%
- growth inhibition [2]: 44.4%
- growth inhibition (5 µM, minimal medium (MM)): 0.705%

SMILES: CO[C@H]1/C=C\O[C@@]2(C)Oc3c(C)c(O)c4c(O)c(/c(=C/NN5CCN(C)CC5)c(O)c4c3C2=O)=N\C(=O)/C(C)=C\C=C/[C@H](C)[C@H](O)[C@@H](C)[C@@H](O)[C@@H](C)[C@H](OC(C)=O)[C@@H]1C
- growth inhibition [1]: 35.5%
- growth inhibition (1 µM, minimal medium (MM)): 38.2%
- growth inhibition [2]: > 100%
- growth inhibition (5 µM, minimal medium (MM)): 97.2%
